# From the supplement of paper PMC12632987
# In all, about 1,800 sequences were measured (“median log2 fold change of GCK-ALFA target abundance (FLAG IP / Myc IP barcode read proportion)”: median about 0.14, lowest 2% from about -0.84 on). Many of the other results were omitted from the sample, so the lowest values are more common in it than they were.
# T1: TRAF2, Q12933
# T1 chain: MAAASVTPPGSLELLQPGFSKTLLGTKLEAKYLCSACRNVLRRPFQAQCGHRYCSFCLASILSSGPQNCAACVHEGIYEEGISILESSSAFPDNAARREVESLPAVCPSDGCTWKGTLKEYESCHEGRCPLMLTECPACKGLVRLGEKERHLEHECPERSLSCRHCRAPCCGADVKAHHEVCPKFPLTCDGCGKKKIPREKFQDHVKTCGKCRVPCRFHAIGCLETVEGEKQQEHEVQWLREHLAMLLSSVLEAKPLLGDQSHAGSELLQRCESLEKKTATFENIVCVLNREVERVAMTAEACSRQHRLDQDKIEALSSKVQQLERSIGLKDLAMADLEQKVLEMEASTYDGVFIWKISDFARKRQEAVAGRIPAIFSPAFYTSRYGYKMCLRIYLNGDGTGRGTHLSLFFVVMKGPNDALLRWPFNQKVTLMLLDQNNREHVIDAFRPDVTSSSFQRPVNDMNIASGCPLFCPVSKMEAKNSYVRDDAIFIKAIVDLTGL
# B1: traf2_out_3_89_2287 (protein)
# chain: SEEREKKIEELRRIIDRYLKGFEKSARRVAKEMLEEGYSLDTLEGVLNASKTALVEEIRRLAKERGLSEEDIKELVEEATKRLDEIVDKILEEAKKARAE
# B2: traf2_out_19_16_1983 (protein)
# chain: AEEEAERLLAEMRRHLDEALRLAEETVANLDKLSRDELMDRLVEISELVRRAQEALQRALELLADDPERRAAIRAEYDERLDRINRLMTKIVDRLLELLK
# B3: traf2_out_11_79_931 (protein)
# chain: SEKRKELEELIKKALKLVEELIKKLKEGNISEEEFAKTIEEILELLQRAMQLALELGLSDVLVLLSEARRHVLLSRTRNLEELEKAAKYLKEALKELEKE
# B4: traf2_out_18_167_1826 (protein)
# chain: SEEAEKKINELRDKLIEYSEIRRLALAAIEALRTDPAAAEAALAAVIAALEKVPEFRPDAERLKALPREELPAALEEIAERAQRKMNEIYKEIEEIKKKA
# B5: traf2_out_6_3_2531 (protein)
# chain: DRESLLADARKVLENMGITTAAELQRLVEAEVRAIRQLISRPDVDRADLAGARSVIALARAMVEVAAETLPDFTPEQQARLQALLAEAEELVRRREEELA
# B6: traf2_out_20_3_2095 (protein)
# chain: EELEKELEKALKEAAKLIKKAIALADPETAARLEALLKRLKAAEKLPLEDRLVALSAVRRELLALAEEARAAGREELAKLLEEAAEEVNRAMNLAYKIIE
# B7: traf2_out_9_17_2611 (protein)
# chain: SAEEEELKERLLEAIEEVLKELVEKGYITEEEAEEILKKVKELIEKGASPDEIIAEFLGMIASILLTKSNLSLPEANKIVGEAYRRLQERLEKIEKELAE
# B8: traf2_out_16_104_1406 (protein)
# chain: AAATQAAFDAIIAELNKIAEELGKIANKIYKKMETASPELKEKLTDALVDASELRRQALEAAVAAAQARATGGDLAAAQATLAELKKKAEEVKKKAEELF
# B9: traf2_out_14_149_1255 (protein)
# chain: SETEKKRKALEEARALMEEIAAILEAALAAGSTEVDRERLRALVEEARAILREQGFVLGHLLAIEEMLATTEEFTLADIEALLAEVRRAAESLAVLAEML
# B10: traf2_out_6_3_2517 (protein)
# chain: MEESIRKDARTVLENMGITTVEQLKKLVEANVNAVKKLVSRKDVDRADLAAANSVLNLTRAMVEVAAETLPDLTEEDVKEMNALIDEARELIEKKKKELE
# B11: traf2_out_20_38_2040 (protein)
# chain: EEEKEEEERLLEIAKKATEVADKTEAWVEEKLAAGVSPEEIIAETKKLITEKLAAIGKEEEAKELIERLDTLAAAGEVRRGVVLVMARAAAIVYQKEQEE
# B12: traf2_out_20_3_2223 (protein)
# chain: EELKREIEEELRKIEELLEKAKPLLPEEDYKKLKELLEKAREALETDLTDALVYLSELRRLALELAQEARAAGNEELAKLLEEMAERANRAAGLVLKAIE
# B13: traf2_out_14_166_1275 (protein)
# chain: MSPEEIERIRKIVDELEPLTDAAVARLEAILAANADKLTPEQLARVRALLDLARRNIGSSAINAIREIAAIFAAAGLAEAAAAARALADELEAKLKELNK
# B14: traf2_out_18_167_1835 (protein)
# chain: EEEKEKKRNELLDEMIDISEHYRAAIEYLELLAKDPKEAEAKKEEYMKKIDKDPELVAKIKEVLALPDEERKKAAKALADEVYDERQKKMQELWDKREAV
# B15: traf2_out_20_38_2012 (protein)
# chain: SEEEKEKEKEEKLIEHANEAYDRAEAWVAALQAAGKSVAEIAAEAKKRIRELLTAHGLEEEAEELIEDVDRVLDSPDAERLIVQILARAETLVFQKELQK
# B16: traf2_out_13_95_1095 (protein)
# chain: SAEVAAKINAIADKMLDEVLKILEELLKKMEKAGKLVEEVKEALDLAEKRSINEAIHLLKELAKKYPEFKEEFEEAIKKIEEIKREAGREVAKILKEEEE
# B17: traf2_out_15_48_1341 (protein)
# chain: SVEELRAVASEIADEIDAAKDAVAAELEALRPSAAPEQRAPLAEAIDAARHGRGQNTVLALLDRLEPLLAPEQAARVAALRDRLRAVVRAASARMAEVLK
# B18: traf2_out_18_3_1931 (protein)
# chain: SEEERKEVSDKIDEIVDDARARAERELERAREELPEKREEIDRLRAALEAGAAPFGILDALAELYEEAGKEEEAKEIEEYLSEKRKEMQELVDEYEKLIK
# B19: traf2_out_11_169_847 (protein)
# chain: EQEEKNRQIIDKALELEDKAKEELKKHALALAREAGLDVAEVEAIFEKHKGKSLSAIAAALIRWFREQGKEEAAAAVEAKYEELKEEINKKMTEFLKELE
# Target: T1, TRAF2, Q12933
# Assay: median log2 fold change of GCK-ALFA target abundance (FLAG IP / Myc IP barcode read proportion) (log2 ratio); each designed protein is fused to an ALFA-tag nanobody in HEK293 cells to bring the named protein to FLAG-tagged glucokinase (GCK); Myc marks an untargeted standard; higher = target protein stabilised (more abundant)
# Conditions: target protein: 3xFLAG-MCP-GCK-ALFA reporter; HEK293 landing pad (RPLP)
# Outline: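 Binders fused to an ALFA nanobody were recombined as a library into HEK293 landing-pad cells, which were induced with 2 μg mL^−1 doxycycline and then transfected to express a FLAG-tagged target and a Myc-tagged standard. After 48 h, circular RNA barcodes recovered by anti-FLAG and anti-Myc immunoprecipitation of lysates were reverse transcribed, amplified and sequenced. Each binder's target abundance is the median log2 ratio of FLAG to Myc barcode read proportions, from barcodes present at ≥10^−7 in both replicates, binders carrying ≥3 barcodes per replicate, a 10^−6 pseudocount and pooled replicates.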
row,Binder,median log2 fold change
1,B1,-0.239
2,B2,-0.215
3,B3,0.265
4,B4,0.154
5,B5,-0.925
6,B6,-0.0878
7,B7,0.0354
8,B8,0.196
9,B9,-0.105
10,B10,-1.1
11,B11,0.281
12,B12,0.163
13,B13,0.268
14,B14,0.297
15,B15,0.283
16,B16,-0.132
17,B17,0.194
18,B18,0.304
19,B19,-0.218
